High-throughput results deposited in PubChem BioAssay by National Center for Advancing Translational Sciences (NCATS).
Rows were chosen to be rich in hits. Some 8.5% of all compounds tested hit in one or more screens of this group.
ALDH1A1 block: qHTS Assay for Inhibitors of Aldehyde Dehydrogenase 1 (ALDH1A1) | Aldehyde dehydrogenase 1A1 (Homo sapiens), P00352 | Purified ALDH1A1, NADH fluorescence, propionaldehyde substrate | Potency, µM (titrated, usually from 75.3 µM), for inactives: at the highest dose activity, negative = inhibition, usual class: inhibitors | 220,000 tested, 7.3% active; active means well fitted inhibition curve with a large enough effect, not every such curve was filed as active; inconclusive means small, poorly fitted or top-dose-only effect, or another doubt; inactive means no such curve, though single readings can be large or run the other way;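 further: potency means the concentration at half of the fitted maximal effect; plate controls were no enzyme wells and a reference inhibitor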
RGS12 GoLoco inh: qHTS Assay for Inhibitors of RGS12 GoLoco Motif Activity (Red Fluorophore); Guanine nucleotide-binding protein G(i) subunit alpha-1 (Homo sapiens), P63096; Gai1:RGS12 GoLoco peptide FP, rhodamine, 10 min; Potency, µM (highest dose often 61.6 µM), without a hit: at the highest dose activity, negative = inhibition, actives largely listed as inhibitors; 230,000 tested, 0.44% active; AID 880, 2007; active means well fitted inhibition curve with a large enough effect, not every such curve was filed as active; inactive means no such curve, though single readings can be large or run the other way; further: potency means the concentration at half of the fitted maximal effect; nearly all actives have a fitted effect of over 30% in size
Target sequence (P63096 whole entry, looked up): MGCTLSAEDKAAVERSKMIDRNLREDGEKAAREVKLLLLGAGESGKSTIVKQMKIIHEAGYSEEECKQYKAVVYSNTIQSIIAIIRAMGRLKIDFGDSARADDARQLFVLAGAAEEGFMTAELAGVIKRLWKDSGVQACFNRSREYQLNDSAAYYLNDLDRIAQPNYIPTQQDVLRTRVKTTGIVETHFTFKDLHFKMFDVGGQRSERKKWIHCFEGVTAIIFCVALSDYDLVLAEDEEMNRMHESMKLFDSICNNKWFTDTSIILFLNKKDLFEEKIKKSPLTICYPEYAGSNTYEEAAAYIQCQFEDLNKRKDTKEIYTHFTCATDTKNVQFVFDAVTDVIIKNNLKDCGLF
JMJD2E inh: qHTS Assay for Inhibitors of Human Jumonji Domain Containing 2E (JMJD2E); Lysine-specific demethylase 4E (Homo sapiens), B2RXH2; 230,000 tested, 1.6% active; AID 2147, 2009; JMJD2E catalytic domain, FDH-coupled NADH fluorescence (FDH is formaldehyde dehydrogenase); Potency, µM (series often up to 57.1 µM), for the others: at the top dose activity change, negative = inhibition, most hits filed as inhibitors; active means well fitted inhibition curve with a large enough effect, not every such curve was filed as active; inconclusive means small, poorly fitted or top-dose-only effect, or another doubt; inactive means no such curve, though single readings can be large or run the other way;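 further: potency means the concentration at half of the fitted maximal effect; 0% = wells with enzyme and -100% = buffer wells without enzyme; nearly all actives have a fitted effect of over 50% in size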
Target sequence (B2RXH2 1-337 limits assumed): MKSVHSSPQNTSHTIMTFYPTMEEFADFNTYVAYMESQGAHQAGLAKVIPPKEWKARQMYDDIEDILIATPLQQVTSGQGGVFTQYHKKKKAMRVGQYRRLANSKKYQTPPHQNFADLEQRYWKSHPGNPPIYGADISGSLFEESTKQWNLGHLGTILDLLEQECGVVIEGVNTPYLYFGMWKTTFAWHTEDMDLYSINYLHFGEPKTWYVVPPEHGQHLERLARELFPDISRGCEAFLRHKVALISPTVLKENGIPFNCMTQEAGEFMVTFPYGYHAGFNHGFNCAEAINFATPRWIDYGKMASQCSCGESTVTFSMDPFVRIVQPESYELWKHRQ
Sfp PPTase inh: qHTS Assay for Inhibitors of Bacillus subtilis Sfp phosphopantetheinyl transferase (PPTase); 4'-phosphopantetheinyl transferase ffp (Bacillus subtilis), Q9F4F7; Biochemical Sfp PPTase activity, qHTS; Potency, µM, inactives show largest response in the series, negative = inhibition, hits mostly inhibitors; 310,000 tested, 3.5% active;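 further: the enzyme is Sfp with the accession as filed and its product quenches rhodamine fluorescence; potency means the concentration at half of the fitted maximal effect; 0% = enzyme reaction without inhibitor and -100% = no enzyme wells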
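Reaction rates are the 30-min fluorescence difference (ex 525, em 598 nm) in wells containing 15 nM Sfp, 5 uM rhodamine-CoA and 12.5 uM BHQ-2-YbbR at pH 7.6 with 10 mM MgCl2.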
Coupling enz: qHTS Assay for Inhibitors of Fructose-1,6-bisphosphate Aldolase from Giardia Lamblia: Coupling assay counterscreen; coupling enzyme system counterscreen, AmpLite Red fluorescence; activity change, negative = inhibition, % at 58.2 µM, hits read low; 290,000 tested, 0.67% active; in the data active means activity change below about -30%
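Counterscreen of the coupled detection system alone, without aldolase: glyceraldehyde-3-phosphate coupling enzymes plus AmpLite Red readout. Compounds at 57.5 uM final, 10 min RT preincubation, 20 min RT reaction, fluorescence 525/598 nm.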
NPSR antagonist: qHTS Assay for Antagonists of the Neuropeptide S Receptor: cAMP Signal Transduction; Q6W5P4; CHO-NPSR cells, cAMP TR-FRET, antagonist mode; Potency, µM (highest dose often 38.3 µM), for inactives: at the highest dose activity change, negative = inhibition, most hits filed as inhibitors; 220,000 tested, 1% active; AID 1461, 2008; further: potency means the concentration at half of the fitted maximal effect; nearly all actives have a fitted effect of over 50% in size
The depositor's hits bear a star; [ ] = dose if it differs, or a comment. Unless noted, the call rests on the fitted dose curve; in most records, active means well fitted curve in the direction sought with a large enough effect; inconclusive means small, poorly fitted or top-dose-only effect, or another doubt; inactive means no such curve, though single readings can be large; an effect the other way counts as inactive or inconclusive. Unless noted, on the % scale 0 is the no-effect control and ±100 the full control effect.

Screening O=C1c2ccccc2NC(c2cccc([N+](=O)[O-])c2)N1O (stereo unspecified) returned Sfp PPTase inh -4% and Coupling enz 0.
Screening O=S(=O)(N/N=C/c1c(F)cccc1Cl)c1ccccc1 returned ALDH1A1 block 6.3µM*, RGS12 GoLoco inh -8%, JMJD2E inh -1%, Sfp PPTase inh -5%, Coupling enz 0 and NPSR antagonist -6%[46.1 µM].
For CCCN(c1ccccc1F)S(=O)(=O)c1c[nH]c(C(=O)OC)c1 the results were Sfp PPTase inh 19% and Coupling enz 4.
For CS(=O)(=O)N1CCN(c2ccccc2NC(=O)c2cccs2)CC1 the results were ALDH1A1 block 10µM*, RGS12 GoLoco inh 12%, JMJD2E inh 9%, Sfp PPTase inh 11%, Coupling enz 6 and NPSR antagonist -9%[46.1 µM].
`O=C1C2CCCCC2C(=O)N1c1ccc(S(=O)(=O)Nc2ncccn2)cc1` (stereo unspecified) gave Sfp PPTase inh 20%.
For COc1ccc(-n2ncc3c2CC(C)(C)CC3NC(=O)CCN2CCCCC2=O)cc1 (stereo unspecified) the results were Sfp PPTase inh 9%.
Screening Cc1ccc(-c2[nH]ncc2CNCCc2cnn(-c3ccccc3)c2)cc1C returned RGS12 GoLoco inh 5%, JMJD2E inh 0%, Sfp PPTase inh 79µM*, Coupling enz -4 and NPSR antagonist inconclusive.
Screening O=C(CCC1CCN(Cc2ccc(Cl)cc2)CC1)NC1CC1 returned Sfp PPTase inh 15% and Coupling enz 1.
For COC(=O)N1CCC2(CCCN(C(c3ccccc3)c3ccccc3)C2)CC1 the results were ALDH1A1 block 6%, RGS12 GoLoco inh 5%, Sfp PPTase inh -6% and Coupling enz 3.
`COc1ccc(S(=O)(=O)N(CC(=O)NCc2ccncc2)c2cc(C)cc(C)c2)cc1OC` gave Sfp PPTase inh 6% and Coupling enz 0.
Screening CCCSc1nnc(Sc2nnnn2-c2ccccc2)s1 returned ALDH1A1 block 11µM*, RGS12 GoLoco inh -8%, JMJD2E inh -2%, Sfp PPTase inh 6%, Coupling enz 0 and NPSR antagonist -13%[46.1 µM].
`CCC(=O)N[C@@H]1Cc2ccccc2[C@@H](c2ccccc2)C1` gave ALDH1A1 block -8%, RGS12 GoLoco inh 4%, JMJD2E inh 1%, Sfp PPTase inh 12% and Coupling enz 4.
Cc1ccc(Cl)cc1N(CC(=O)Nc1cccc(N(C)S(C)(=O)=O)c1)S(C)(=O)=O was read as ALDH1A1 block -5%, RGS12 GoLoco inh 9%, JMJD2E inh 10%, Sfp PPTase inh -5%, Coupling enz 1 and NPSR antagonist -8%.
For Cc1ccc(S(=O)(=O)Nc2ccccc2-c2ccccc2NS(=O)(=O)c2ccc(C)cc2)cc1 the results were ALDH1A1 block -5%, RGS12 GoLoco inh -13%, JMJD2E inh -5%, Sfp PPTase inh 5%, Coupling enz 1 and NPSR antagonist -10%[46.1 µM].
`O=c1cc(CSc2nnnn2-c2ccccc2)nc(Nc2ccc(F)cc2)[nH]1` gave ALDH1A1 block 7.9µM*, RGS12 GoLoco inh 0%, JMJD2E inh 5%, Sfp PPTase inh -6%, Coupling enz -1 and NPSR antagonist -19%[46.1 µM].
Screening COc1ccc(C2C(C(C)=O)=C(O)C(=O)N2c2cccnc2)c(OC)c1 (stereo unspecified) returned ALDH1A1 block 32µM*, RGS12 GoLoco inh -2%, JMJD2E inh -23%, Sfp PPTase inh 6%, Coupling enz 0 and NPSR antagonist inconclusive.
For Cc1ccc(N2C(N)=C(C#N)C(c3cccnc3)C3=C2CCCC3=O)cc1 (stereo unspecified) the results were ALDH1A1 block 7%, RGS12 GoLoco inh 3%, JMJD2E inh inconclusive, Sfp PPTase inh -9%, Coupling enz -2 and NPSR antagonist -12%[46.1 µM].
`COc1ccc(NC(=S)NC(NC(=O)c2cccc3ccccc23)C(Cl)(Cl)Cl)c([N+](=O)[O-])c1` (stereo unspecified) gave ALDH1A1 block 28µM*, RGS12 GoLoco inh 0%, JMJD2E inh -29%, Sfp PPTase inh -2%, Coupling enz -4 and NPSR antagonist inconclusive.
`CC1(c2ccccc2)CC(c2ccccc2)=Nc2ccccc2N1` (stereo unspecified) gave RGS12 GoLoco inh 11%, JMJD2E inh inconclusive, Sfp PPTase inh 15%, Coupling enz -8 and NPSR antagonist -19%.
For NC(=O)C1CCN(CCS(=O)(=O)c2ccc(Cl)cc2)CC1 the results were ALDH1A1 block inconclusive, RGS12 GoLoco inh 4%, JMJD2E inh 11%, Sfp PPTase inh 1%, Coupling enz -2 and NPSR antagonist -16%.
CCOc1ccccc1NC(=S)Nn1cnnc1 was read as Sfp PPTase inh 7.1µM*.
COc1cc(/C=N/n2c(-c3n[nH]c4c3CCC4)n[nH]c2=S)cc(OC)c1O was read as RGS12 GoLoco inh 8%, JMJD2E inh -9%, Sfp PPTase inh 56µM*, Coupling enz -3 and NPSR antagonist -7%.
O=C(Oc1c(Cl)cc(Cl)c2cccnc12)c1cccc([N+](=O)[O-])c1 was read as ALDH1A1 block -2%, RGS12 GoLoco inh 0%, JMJD2E inh 14µM*, Sfp PPTase inh 6%, Coupling enz -8 and NPSR antagonist -23%[46.1 µM].
Screening CC1(C)Cc2sc3c(=O)[nH]c(=S)[nH]c3c2CO1 returned RGS12 GoLoco inh -3%, JMJD2E inh 2%, Sfp PPTase inh 28µM*, Coupling enz 1 and NPSR antagonist 9%.
CC1CCCC(C)N1/N=C/C=C/c1ccccc1[N+](=O)[O-] (stereo unspecified) was read as ALDH1A1 block 3.5µM*, RGS12 GoLoco inh 14%, JMJD2E inh 3%, Sfp PPTase inh 13%, Coupling enz 2 and NPSR antagonist -20%.
